According to PubChem BioAssay (NCATS):
Results filed as inconclusive are left out. The source made the active and inactive calls. Unless noted, the call rests on the fitted dose curve.

Legend:
[1] = molecular target: Androgen receptor (Homo sapiens) (UniProt P10275); test: qHTS assay for small molecule agonists of androgen receptor signaling (AID 588515; active means well fitted curve in the direction sought with a large enough effect in the signal ratio, with a control signal flat; the % refers to the signal ratio; further: on the % scale 0 is the no-effect control and ±100 the full control effect); settings: AR-UAS-bla HEK293, beta-lactamase ratio, agonist 16 h; stronger effect = higher value
Method in brief: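 Stimulation of an AR-responsive β-lactamase reporter in GripTite HEK293 cells was measured after 16 h compound exposure at 37 °C, via CCF4 fluorescence after 2 h RT. EC50 from Hill fits, normalized to R1881 at 30 nM.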

[2] = molecular target: Androgen receptor (Homo sapiens) (UniProt P10275); test: qHTS assay for small molecule antagonists of androgen receptor signaling (AID 588516; active means well fitted curve in the direction sought with a large enough effect in the signal ratio, with a control signal flat, not every such curve was filed as active; the % refers to the signal ratio; further: on the % scale 0 is the no-effect control and ±100 the full control effect)
Method in brief: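 AR-UAS-bla-GripTite HEK 293 cells (2000/well, 5 h at 37 C) received compound titrations, then R1881 at 10 nM final; after 16 h at 37 C, CCF4 dye 2 h RT, beta-lactamase fluorescence read; IC50 from Hill fits.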

[3] = molecular target: Bile acid receptor (Homo sapiens) (UniProt Q96RI1); test: qHTS assay for small molecule antagonists of farnesoid X receptor signaling (AID 588526); further: on the % scale 0 is the no-effect control and ±100 the full control effect
Method in brief: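 Concentration-response titrations were fitted to the Hill equation for half-maximal inhibition and maximal response, with data normalised to 50 uM chenodeoxycholic acid and DMSO control wells. Cells: FXR-UAS-bla HEK293T, dialyzed FBS.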

[4] = molecular target: Bile acid receptor (Homo sapiens) (UniProt Q96RI1); test: qHTS assay for small molecule agonists of farnesoid X receptor signaling (AID 588527); settings: HEK293T FXR-UAS-bla, beta-lactamase ratio, 16 h; activation: stronger effect = higher value;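 further: series mostly up to about 77 µM; 0% = vehicle basal and 100% = reference agonist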
Method in brief: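 FXR-UAS-bla HEK293T cells (10% dialyzed FBS) preincubated 5-7 h at 37 C, then compounds at up to 92 uM for 16 h at 37 C. CCF4 beta-lactamase read-out after 2 h RT. Normalized to chenodeoxycholic acid (100 uM) and DMSO; Hill fit gave EC50 and efficacy.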

[5] = molecular target: Peroxisome proliferator-activated receptor delta (Homo sapiens) (UniProt Q03181); test: qHTS assay for small molecule agonists of peroxisome proliferator-activated receptor delta signaling (AID 588534);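 further: 0% = DMSO basal wells and 100% = positive control agonist at 10 µM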
Method in brief: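 Agonist-mode qHTS; reporter cells, 5 hrs 37 C pre-incubation; compound titration, 18 hrs 37 C; CCF4 dye, 2 hrs RT; fluorescence read. EC50/efficacy via Hill fit.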

[6] = qHTS assay for small molecule antagonists of peroxisome proliferator-activated receptor delta signaling (AID 588535; active means well fitted inhibition curve with a large enough effect in the signal ratio, with a control signal flat, not every such curve was filed as active; the % refers to the signal ratio;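 on max response: cells co-treated with a PPAR-delta agonist as stimulator during compound exposure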); settings: HEK293T PPARd-UAS-bla, beta-lactamase FRET ratio, 18 h; 460 nm channel
Method in brief: (§1)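 Inhibition of PPAR-delta response element-driven beta-lactamase expression is measured in HEK293T cells exposed to a compound titration series for 18 hrs at 37 C. Half-maximal inhibition comes from Hill equation fitting.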

[7] = molecular target: Peroxisome proliferator-activated receptor delta (Homo sapiens) (UniProt Q03181); test: as above
Method in brief: as §1

[8] = molecular target: Peroxisome proliferator-activated receptor gamma (Homo sapiens) (UniProt P37231); test: qHTS assay for small molecule agonists of peroxisome proliferator-activated receptor gamma signaling (AID 588536; active means well fitted curve in the direction sought with a large enough effect in the signal ratio, with a control signal flat, not every such curve was filed as active; the % refers to the signal ratio;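 further: 0% = DMSO basal wells and 100% = rosiglitazone at 2 µM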)
Method in brief: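 Cells were plated and held 6–6.5 h at 37 C, then compounds were added as a titration series. After a further 16 h, CCF4 dye was loaded for 2 h at room temperature and emission at 460/530 nm recorded.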

[9] = molecular target: Vitamin D3 receptor (Homo sapiens) (UniProt P11473); test: qHTS assay for small molecule antagonists of vitamin D receptor signaling (AID 588541);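 further: receptor activated by calcitriol during compound treatment; series mostly up to about 77 µM; on the % scale 0 is the no-effect control and ±100 the full control effect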
Method in brief: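 VDR-UAS-bla HEK293T cells (2000/well, 2% charcoal-stripped FBS) were treated with titrated compounds plus 1-alpha,25-dihydroxyvitamin D3 (50 nM or 3 nM final) for 16 h at 37 C. CCF4 beta-lactamase fluorescence was read; Hill fits gave IC50.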

[10] = molecular target: Vitamin D3 receptor (Homo sapiens) (UniProt P11473); test: qHTS assay for small molecule agonists of vitamin D receptor signaling (AID 588543);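 further: 0% = DMSO basal and 100% = reference agonist control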
Method in brief: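 GeneBLAzer VDR-UAS-bla HEK293T cells in 2% charcoal-stripped FBS medium were dosed with compound titrations for 16 h at 37 °C; CCF4 β-lactamase readout (405 nm ex, 460/530 nm em). EC50 and efficacy from Hill fits, normalized to 50 nM calcitriol (100%) and DMSO (0%).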

[11] = qHTS assay for small molecule agonists of retinoid X receptor alpha signaling (AID 588544); settings: HEK293T RXRa-UAS-bla, beta-lactamase reporter, 18 h; 530 nm emission;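 on activation: 0% = DMSO basal wells and 100% = reference agonist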
[12] = molecular target: Retinoic acid receptor RXR-alpha (Homo sapiens) (UniProt P19793); test: as above
[13] = molecular target: Thyroid hormone receptor beta (Homo sapiens) (UniProt P10828); test: qHTS assay for small molecule agonists of thyroid hormone receptor beta signaling (AID 588545);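 further: 0% = DMSO only and 100% = 10 nM T3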
Method in brief: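 TR-UAS-bla-GripTite HEK 293 cells in medium with 2% charcoal/dextran FBS, 0.1 mM NEAA and 1 mM sodium pyruvate were treated with titrated compounds for 18 hrs at 37 C. Beta-lactamase reporter was read with CCF4 dye (ex 405, em 460/530 nm); EC50 from Hill fits.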

[14] = qHTS assay for small molecule antagonists of retinoid X receptor alpha signaling (AID 588546; active means well fitted inhibition curve with a large enough effect in the signal ratio, with a control signal flat, not every such curve was filed as active; the % refers to the signal ratio); settings: HEK293T RXRa-UAS-bla, beta-lactamase ratio, antagonist mode; measured here: W530 green channel, cytotoxicity proxy
Method in brief: (§2)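 Beta-lactamase reporter inhibition, read as CCF4 fluorescence ratio (ex 405, em 460/530 nm) after 2 h at RT. HEK293T UAS-bla cells, 2500/well, were stimulated with 9-cis-RA at 500 or 100 nM final alongside test compound for 18 h at 37 C.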

[15] = molecular target: Retinoic acid receptor RXR-alpha (Homo sapiens) (UniProt P19793); test: as above; settings: HEK293T RXRa-UAS-bla, beta-lactamase ratio, antagonist mode
Method in brief: as §2

[16] = molecular target: Thyroid hormone receptor beta (Homo sapiens) (UniProt P10828); test: qHTS assay for small molecule antagonists of thyroid hormone receptor beta signaling (AID 588547; active means well fitted inhibition curve with a large enough effect in the signal ratio, with a control signal flat, not every such curve was filed as active; the % refers to the signal ratio); settings: TR-UAS-bla HEK293, beta-lactamase ratio, antagonist mode, 18 h
Method in brief: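 TR-UAS-bla GripTite HEK293 cells in 2% charcoal/dextran FBS medium were preincubated 4 h at 37 C, given compound (0.59 nM to 92 uM) plus 0.4 nM T3 (final) for 18 h, then CCF4 for 2 h at RT; Hill fit gave IC50.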

[17] = qHTS assay for small molecule agonists of the antioxidant response element (ARE) signaling pathway (AID 651741; active means well fitted activation curve with a large enough effect in the signal ratio; the % refers to the signal ratio; further: % of control where 0% means no effect)
Method in brief: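 Reporter: beta-lactamase under ARE, stably in HepG2. Exposure: 16 h, 37 C, compounds delivered in DMSO by pin tool after 5 h cell preincubation. Readout: FRET substrate fluorescence after 2 h at RT.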

[18] = qHTS assay for environmental chemicals that activate the Aryl hydrocarbon Receptor (AhR) signaling pathway (AID 651777; active means well fitted curve in the direction sought with a large enough effect; an effect the other way counts as inactive or inconclusive; further: % of control where 0% means no effect; nearly all actives have a fitted effect of over 15% in size); settings: 1A2-DRE human hepatoma cells, luciferase, 24 h; activation: stronger effect = higher value
Method in brief: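 Induction of CYP1A2 transcription through AhR is detected by luciferase in 1A2-DRE hepatoma cells. Compounds or DMSO act for 24 hr at 37 C before a 30 min One-Glo step at room temperature.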

[19] = molecular target: Peroxisome proliferator-activated receptor alpha (Homo sapiens) (UniProt Q07869); test: qHTS assay for small molecule agonists of the peroxisome proliferator-activated receptor alpha (PPARalpha) signaling pathway (AID 651778; active means well fitted curve in the direction sought with a large enough effect; an effect the other way counts as inactive or inconclusive; further: % of control where 0% means no effect); settings: PathHunter PPARalpha complementation, chemiluminescence, 6 h; stronger effect = higher value
Method in brief: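 Cells plated at 2,000/well and held overnight at 37 C, 5% CO2, then compound added by pin tool for 6 hr; after PathHunter detection reagent and 60 min at room temperature, chemiluminescence from enzyme complementation was read.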

[20] = qHTS assay for small molecule agonists of the antioxidant response element (ARE) signaling pathway measured by Nrf2-dependant transcriptional activity (AID 720636; active means well fitted curve in the direction sought with a large enough effect in the repeat runs; an effect the other way counts as inactive or inconclusive;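 further: HepG2 cells with an ARE-driven luciferase reporter; % of control where 0% means no effect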)
Method in brief: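 We exposed ARE-luc HepG2 cells, seeded in assay medium with 1% dialyzed FBS and allowed 6 hr to adhere, to test compounds overnight (16 hr, 37 C) before measuring luciferase with ONE-Glo.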

[21] = qHTS assay for small molecule agonists of the antioxidant response element (ARE) signaling pathway measured by Nrf2-dependant transcriptional activity - cell viability counter screen (AID 720653; active means well fitted curve in the direction sought with a large enough effect in the repeat runs; an effect the other way counts as inactive or inconclusive; further: on the % scale 0 is the no-effect control and ±100 the full control effect); settings: ARE-bla HepG2 viability, CellTiter-Glo ATP luminescence, 16 h; max response: stronger effect = lower value
Method in brief: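 ARE-bla HepG2 cells (2,000/well) rested 5 hrs at 37C/5% CO2, then exposed to compounds in DMSO for 16 hrs. Viability was read in the same wells as intracellular ATP by luminescence, 30 min at room temperature after reagent addition.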

[22] = qHTS assay for cell viability of HEK293 cells (AID 743288; active means well fitted curve in the direction sought with a large enough effect; an effect the other way counts as inactive or inconclusive; further: on the % scale 0 is the no-effect control and ±100 the full control effect; nearly all actives have a fitted effect of over 50% in size); settings: ATP luminescence (CellTiter-Glo), 18 h; max response: stronger effect = lower value
Method in brief: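 After 18 h compound exposure at 37 C, parental HEK293 cells (2,000/well) are lysed with CellTiter-Glo and luminescence is read following 30 min at room temperature.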

[23] = qHTS assay for cell viability of the p53RE-bla HCT-116 cell line (AID 743292; active means well fitted curve in the direction sought with a large enough effect; an effect the other way counts as inactive or inconclusive; further: on the % scale 0 is the no-effect control and ±100 the full control effect; nearly all actives have a fitted effect of over 55% in size)
Method in brief: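 In this qHTS counter-screen, metabolically competent p53RE-bla HCT-116 cells were counted via their ATP content. Compounds were applied for 16 h at 37 C and luciferase-coupled luminescence was measured.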

[24] = qHTS for Inhibitors of the Functional Ribonucleoprotein Complex (vRNP) of Lassa (LASV) Arenavirus: LASV Primary Screen - GLuc reporter signal (AID 1347082; calls by dose curve; tested in HEK293 reporter line; further: series mostly up to about 57 µM; on the % scale 0 is the no-effect control and ±100 the full control effect; nearly all actives have a fitted effect of over 60% in size)
[25] = qHTS for Inhibitors of the Functional Ribonucleoprotein Complex (vRNP) of Lassa (LASV) Arenavirus: Viability assay - alamar blue signal for LASV Primary Screen (AID 1347083; calls by dose curve; tested in HEK293 reporter line; further: series mostly up to about 57 µM; on the % scale 0 is the no-effect control and ±100 the full control effect; nearly all actives have a fitted effect of over 80% in size)
[26] = qHTS for Inhibitors of the Functional Ribonucleoprotein Complex (vRNP) of Lymphocytic Choriomeningitis Arenaviruses (LCMV): Viability assay - alamar blue signal for LCMV Primary Screen (AID 1347085; calls by dose curve; tested in HEK293 reporter line; further: series mostly up to about 57 µM; on the % scale 0 is the no-effect control and ±100 the full control effect; nearly all actives have a fitted effect of over 80% in size)
[27] = molecular target: Nucleoprotein (Lymphocytic choriomeningitis virus (strain Armstrong)) (UniProt P09992); test: qHTS for Inhibitors of the Functional Ribonucleoprotein Complex (vRNP) of Lymphocytic Choriomeningitis Arenaviruses (LCMV): LCMV Primary Screen - GLuc reporter signal (AID 1347086); further: series mostly up to about 57 µM; on the % scale 0 is the no-effect control and ±100 the full control effect; nearly all actives have a fitted effect of over 70% in size
[28] = molecular target: Nuclear receptor subfamily 1 group I member 2 (Rattus norvegicus) (UniProt Q9R1A7); test: qHTS assay for small molecule activators of the rat pregnane X receptor (rPXR) signaling pathway (AID 651751; call rule not given here; further: 0% is about no effect); settings: rPXR reporter cells, luciferase (One-Glo), 24 h
[29] = qHTS assay for small molecule activators of the human pregnane X receptor (PXR) signaling pathway (AID 720659; call rule not given here; further: 0% is about no effect)

Chain of Peroxisome proliferator-activated receptor delta (Homo sapiens) (Q03181 whole entry, looked up): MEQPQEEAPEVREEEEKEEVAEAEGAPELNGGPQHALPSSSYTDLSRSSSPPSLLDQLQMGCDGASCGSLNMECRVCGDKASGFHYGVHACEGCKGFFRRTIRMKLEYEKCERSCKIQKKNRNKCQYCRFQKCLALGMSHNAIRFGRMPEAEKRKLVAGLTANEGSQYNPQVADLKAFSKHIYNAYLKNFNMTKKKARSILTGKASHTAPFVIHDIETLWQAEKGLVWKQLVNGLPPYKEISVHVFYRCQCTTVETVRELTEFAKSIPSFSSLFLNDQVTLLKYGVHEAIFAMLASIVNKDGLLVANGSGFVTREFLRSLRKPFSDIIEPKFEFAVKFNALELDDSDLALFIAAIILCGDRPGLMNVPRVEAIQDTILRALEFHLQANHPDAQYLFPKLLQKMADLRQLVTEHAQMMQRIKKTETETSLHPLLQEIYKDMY
Chain of Bile acid receptor (Homo sapiens) (Q96RI1 whole entry, looked up): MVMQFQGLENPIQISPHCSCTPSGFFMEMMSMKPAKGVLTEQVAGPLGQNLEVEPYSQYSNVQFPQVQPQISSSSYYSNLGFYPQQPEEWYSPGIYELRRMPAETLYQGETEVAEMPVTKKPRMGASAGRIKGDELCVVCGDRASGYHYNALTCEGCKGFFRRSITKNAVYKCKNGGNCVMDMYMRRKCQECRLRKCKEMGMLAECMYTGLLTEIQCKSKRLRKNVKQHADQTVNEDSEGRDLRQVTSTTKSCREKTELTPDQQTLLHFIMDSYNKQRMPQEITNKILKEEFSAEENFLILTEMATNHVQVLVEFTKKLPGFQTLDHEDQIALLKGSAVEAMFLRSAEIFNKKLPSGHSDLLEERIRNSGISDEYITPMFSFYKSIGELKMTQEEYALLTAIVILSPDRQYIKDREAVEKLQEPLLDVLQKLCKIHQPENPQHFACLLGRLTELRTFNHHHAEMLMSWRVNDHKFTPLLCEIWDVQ
Chain of Vitamin D3 receptor (Homo sapiens) (P11473 whole entry, looked up): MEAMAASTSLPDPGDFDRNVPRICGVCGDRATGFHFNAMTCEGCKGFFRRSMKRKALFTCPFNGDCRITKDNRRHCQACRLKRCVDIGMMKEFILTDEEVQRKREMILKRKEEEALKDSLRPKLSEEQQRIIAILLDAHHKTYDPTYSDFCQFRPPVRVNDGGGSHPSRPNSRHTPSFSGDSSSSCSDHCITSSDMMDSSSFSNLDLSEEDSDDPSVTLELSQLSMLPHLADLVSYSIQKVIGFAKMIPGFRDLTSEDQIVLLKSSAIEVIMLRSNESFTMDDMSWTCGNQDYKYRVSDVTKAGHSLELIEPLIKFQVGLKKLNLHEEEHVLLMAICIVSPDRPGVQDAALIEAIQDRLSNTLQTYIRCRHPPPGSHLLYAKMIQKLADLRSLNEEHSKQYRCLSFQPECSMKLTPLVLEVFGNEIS
Chain of Androgen receptor (Homo sapiens) (P10275 whole entry, looked up): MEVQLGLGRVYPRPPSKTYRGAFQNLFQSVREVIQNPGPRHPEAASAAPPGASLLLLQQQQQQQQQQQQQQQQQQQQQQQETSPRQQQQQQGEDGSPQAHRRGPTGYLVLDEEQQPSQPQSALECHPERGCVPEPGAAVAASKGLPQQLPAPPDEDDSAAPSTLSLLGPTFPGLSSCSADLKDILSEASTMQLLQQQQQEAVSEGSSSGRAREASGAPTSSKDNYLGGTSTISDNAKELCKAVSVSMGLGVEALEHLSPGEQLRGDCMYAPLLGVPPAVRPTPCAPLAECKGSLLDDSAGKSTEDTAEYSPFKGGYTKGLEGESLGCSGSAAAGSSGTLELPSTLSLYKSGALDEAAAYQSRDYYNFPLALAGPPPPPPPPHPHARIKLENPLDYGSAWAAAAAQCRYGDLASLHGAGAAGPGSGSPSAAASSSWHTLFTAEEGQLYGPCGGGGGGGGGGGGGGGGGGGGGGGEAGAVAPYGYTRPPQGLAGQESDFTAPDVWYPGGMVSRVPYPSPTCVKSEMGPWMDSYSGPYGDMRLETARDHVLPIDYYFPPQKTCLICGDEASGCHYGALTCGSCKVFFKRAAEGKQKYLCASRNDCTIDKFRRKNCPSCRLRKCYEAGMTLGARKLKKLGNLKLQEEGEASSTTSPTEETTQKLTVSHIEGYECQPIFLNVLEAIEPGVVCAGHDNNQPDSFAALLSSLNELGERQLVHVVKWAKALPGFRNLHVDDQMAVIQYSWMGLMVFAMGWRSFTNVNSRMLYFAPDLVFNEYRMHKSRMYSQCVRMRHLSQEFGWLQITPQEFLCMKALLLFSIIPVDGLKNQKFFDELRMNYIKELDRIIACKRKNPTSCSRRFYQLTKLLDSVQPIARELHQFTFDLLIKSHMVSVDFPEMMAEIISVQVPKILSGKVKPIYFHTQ
Chain of Retinoic acid receptor RXR-alpha (Homo sapiens) (P19793 whole entry, looked up): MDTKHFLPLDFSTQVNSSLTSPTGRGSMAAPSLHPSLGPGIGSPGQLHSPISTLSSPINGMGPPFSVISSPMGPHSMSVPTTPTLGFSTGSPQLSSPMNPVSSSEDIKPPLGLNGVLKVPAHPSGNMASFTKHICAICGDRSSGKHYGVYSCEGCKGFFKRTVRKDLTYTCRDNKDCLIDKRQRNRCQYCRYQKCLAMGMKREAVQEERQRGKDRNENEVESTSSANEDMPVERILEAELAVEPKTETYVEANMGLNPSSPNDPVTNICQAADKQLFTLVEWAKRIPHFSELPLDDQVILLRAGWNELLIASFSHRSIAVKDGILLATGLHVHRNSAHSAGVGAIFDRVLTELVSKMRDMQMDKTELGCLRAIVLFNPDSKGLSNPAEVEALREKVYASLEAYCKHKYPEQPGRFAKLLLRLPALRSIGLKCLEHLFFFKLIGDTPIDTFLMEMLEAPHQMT
Chain of Thyroid hormone receptor beta (Homo sapiens) (P10828 whole entry, looked up): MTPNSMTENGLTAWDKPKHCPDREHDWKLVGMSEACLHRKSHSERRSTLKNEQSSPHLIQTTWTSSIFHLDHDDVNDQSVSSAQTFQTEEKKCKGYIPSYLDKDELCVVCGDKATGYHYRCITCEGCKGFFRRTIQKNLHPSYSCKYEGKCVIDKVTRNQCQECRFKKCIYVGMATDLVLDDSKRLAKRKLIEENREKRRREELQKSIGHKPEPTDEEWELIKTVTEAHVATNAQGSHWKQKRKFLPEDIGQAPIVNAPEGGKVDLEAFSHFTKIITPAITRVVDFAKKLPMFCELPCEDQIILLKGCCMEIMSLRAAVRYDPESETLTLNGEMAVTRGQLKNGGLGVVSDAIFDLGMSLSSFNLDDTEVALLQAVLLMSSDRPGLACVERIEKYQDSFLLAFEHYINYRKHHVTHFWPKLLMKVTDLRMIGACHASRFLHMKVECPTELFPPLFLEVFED
Chain of Nucleoprotein (Lymphocytic choriomeningitis virus (strain Armstrong)) (P09992 whole entry, looked up): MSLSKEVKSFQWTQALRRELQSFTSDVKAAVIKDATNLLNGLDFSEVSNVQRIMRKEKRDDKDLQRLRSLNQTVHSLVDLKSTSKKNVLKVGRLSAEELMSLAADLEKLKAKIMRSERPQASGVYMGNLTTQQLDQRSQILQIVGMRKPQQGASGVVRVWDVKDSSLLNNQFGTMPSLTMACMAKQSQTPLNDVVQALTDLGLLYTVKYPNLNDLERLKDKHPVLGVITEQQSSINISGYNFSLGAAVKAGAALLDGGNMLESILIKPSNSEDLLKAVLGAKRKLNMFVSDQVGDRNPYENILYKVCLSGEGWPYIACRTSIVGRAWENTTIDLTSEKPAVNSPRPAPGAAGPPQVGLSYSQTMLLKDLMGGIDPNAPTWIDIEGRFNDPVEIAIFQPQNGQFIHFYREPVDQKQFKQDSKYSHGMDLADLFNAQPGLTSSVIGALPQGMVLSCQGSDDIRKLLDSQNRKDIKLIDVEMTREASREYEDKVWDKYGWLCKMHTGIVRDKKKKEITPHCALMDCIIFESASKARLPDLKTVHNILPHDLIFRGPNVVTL
Chain of Peroxisome proliferator-activated receptor alpha (Homo sapiens) (Q07869 whole entry, looked up): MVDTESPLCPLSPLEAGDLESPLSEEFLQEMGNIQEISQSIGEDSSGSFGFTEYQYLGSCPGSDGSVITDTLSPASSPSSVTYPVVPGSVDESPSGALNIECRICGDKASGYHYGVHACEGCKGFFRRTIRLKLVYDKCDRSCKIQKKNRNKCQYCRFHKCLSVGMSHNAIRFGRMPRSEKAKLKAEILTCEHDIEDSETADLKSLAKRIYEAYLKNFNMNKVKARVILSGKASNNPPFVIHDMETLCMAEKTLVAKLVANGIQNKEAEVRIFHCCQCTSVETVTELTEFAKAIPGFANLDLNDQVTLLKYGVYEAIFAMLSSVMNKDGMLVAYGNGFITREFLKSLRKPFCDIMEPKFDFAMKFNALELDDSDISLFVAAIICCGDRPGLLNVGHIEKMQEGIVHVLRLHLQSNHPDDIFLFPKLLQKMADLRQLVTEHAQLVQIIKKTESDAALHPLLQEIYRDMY
Chain of Peroxisome proliferator-activated receptor gamma (Homo sapiens) (P37231 whole entry, looked up): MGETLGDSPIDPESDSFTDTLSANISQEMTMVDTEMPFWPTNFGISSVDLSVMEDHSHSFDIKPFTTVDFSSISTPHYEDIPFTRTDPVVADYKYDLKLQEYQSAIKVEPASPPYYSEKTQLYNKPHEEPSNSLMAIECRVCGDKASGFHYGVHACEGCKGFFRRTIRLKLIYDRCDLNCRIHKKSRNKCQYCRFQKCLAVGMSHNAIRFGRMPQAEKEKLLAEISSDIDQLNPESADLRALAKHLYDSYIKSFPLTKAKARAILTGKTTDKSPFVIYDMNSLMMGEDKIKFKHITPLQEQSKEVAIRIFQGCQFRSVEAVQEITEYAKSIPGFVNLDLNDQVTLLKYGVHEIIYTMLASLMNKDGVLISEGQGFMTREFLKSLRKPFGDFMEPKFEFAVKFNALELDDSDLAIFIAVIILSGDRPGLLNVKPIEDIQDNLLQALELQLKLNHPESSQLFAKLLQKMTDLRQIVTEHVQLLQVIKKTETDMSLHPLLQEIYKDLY

Cc1ccc(C)c2ccccc12
-5.36%: max response [14]
-18.4%: max response [11]
inactive: activation [1] 26.3% | outcome [2] | Potency [3] | activation [4] -1.23% | Potency [5] | outcome [7] | outcome [8] | outcome [9] | Potency [10] | outcome [12] | Potency [13] | max response [15] 3.54% | activity change % (negative = inhibition) [16] -0.662% | Potency [17] | activation [18] 1.38% | max response [19] -1.64% | Potency [20] | max response [21] -14.6% | max response [22] -1.65% | outcome [23] | Potency [24] | Potency [25] | Potency [26] | Potency [27] | max response [28] -3.33% | outcome [29]
22.6%: max response [6]
